Common to all, as to experiment: NCI-60 one-dose screen, 48 h (100 = growth as untreated, 0 = no growth, -100 = all killed)
The subject of assay [1] is NCI-H23 lung. Conditions: 10 µM unless noted.
The test system of assay [2] is HOP-62 NSCLC. Conditions: 10 µM unless noted.
The subject of assay [3] is NCI-H460 lung. Conditions: 10 µM unless noted.
Assay [4] concerns A549/ATCC NSCLC. Conditions: 10 µM unless noted.
Assay [5] has as its system K-562 leukemia. Conditions: 10 µM unless noted.
Assay [6] concerns RXF 393 renal. Particulars: 10 µM unless noted.
In assay [7] the test system is UACC-257 melanoma. Conditions: 10 µM unless noted.
Assay [8] concerns U251 CNS. Conditions: 10 µM unless noted.
Assay [9] concerns LOX IMVI melanoma. Particulars: 10 µM unless noted.
The test system of assay [10] is SK-MEL-2 melanoma. Conditions: 10 µM unless noted.
Assay [11] relates to UO-31 renal. Conditions: 10 µM unless noted.
Assay [12] relates to TK-10 renal. Conditions: 10 µM unless noted.
Assay [13] has as its system A498 renal. Conditions: 10 µM unless noted.
For assay [14], the system named is HL-60(TB) leukemia. Conditions: 10 µM unless noted.
Assay [15] concerns SR leukemia. Conditions: 10 µM.
For assay [16], the system named is OVCAR-4 ovarian. Conditions: 10 µM unless noted.
In assay [17] the test system is BT-549 breast. Particulars: 10 µM.
Assay [18] concerns SF-295 CNS. Conditions: 10 µM unless noted.
Assay [19] concerns HCC-2998 colon. Conditions: 10 µM unless noted.
Assay [20] has as its system SK-MEL-28 melanoma. Conditions: 10 µM unless noted.

The panel holds about 83,000 compounds, 20% with a hit somewhere; the sample as a whole holds those more often.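 The test compound was applied at a single concentration to cells in 96-well plates for 48 hours, and percent growth was recorded.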 Values without a mark were called inactive. Active and inactive are the calls of the source. Rule for the calls: active = growth percent below 10; inactive = the rest.

The source of these data is PubChem BioAssay (NCI).

As to `Oc1ccc(Br)cc1CN1CCN(Cc2ccc(Cl)cc2)CC1`, the growth in [1] is 91.1%; in assay [2], 57.6%; in assay [3] it was 93.1%; in assay [4] it was 62.3%; in [5] it was -34.3% (active); in assay [6], 76.7%. The growth in assay [7] is 86.7%; in assay [8], 48.9%; in [9], 19.7%; in assay [10], 88.2%; in assay [11], 47.4%; in [12] it was 106%. Moreover, the growth is 105% in assay [13]; 47.5% in [14]; 22.7% in assay [15]; 65.5% in [16]; 86.3% in assay [17].
For `CCC[CH2][Sn]([CH2]CCC)([CH2]CCC)[O]C(=O)c1ccc(Cl)cc1Cl`, the growth was -65.5% (active) in [1]; -82.2% (active) in [2]; -78% (active) in [3]; -79.9% (active) in assay [4]; -38.2% (active) in assay [5]; -88.5% (active) in assay [6]. For the same compound, the growth in assay [18] was -89.9% (active); in assay [7] it was -94.8% (active); in [8], -85.8% (active); in assay [9] it was -70.3% (active); in [10], -73.6% (active); in assay [11], -86.9% (active). In addition, the growth in assay [12] was -90.5% (active); in [13] it was -85.3% (active); in assay [14] it was -32.7% (active); in [15], 3.12% (active); in assay [16], -67.7% (active); in assay [17], -96% (active). Further, the growth in [19] was -90.9% (active).
On to `O=[N+]([O-])c1cc([N+](=O)[O-])c(Cl)c(Cl)c1Cl`, for which the growth is 43% in assay [1]; 80.3% in assay [4]; 13% in assay [5]; -86.2% (active) in assay [6]; 98.5% in [18]; 20.4% in assay [7]. In addition, the growth in assay [8] is -79.4% (active); in [9], -62.6% (active); in assay [20], 65.9%; in assay [10], -23.8% (active); in assay [11], -63.2% (active); in assay [12] it was -99.5% (active). Also, the growth in assay [14] was 19.5%; in [15] it was -5% (active); in assay [16], -31.4% (active); in assay [17] it was 49.8%; in [19] it was 78.8%.
For the compound `Oc1c(Br)cc(Br)cc1Br.[Cu+2]`, the growth is 104% in [1]; 121% in [2]; 103% in [3]; 98% in assay [4]; 107% in assay [5]; 109% in assay [6]. In addition, the growth in assay [18] was 97.6%; in assay [7] it was 101%; in assay [8], 110%; in [9], 89%; in assay [20], 101%; in assay [10], 95.3%. Moreover, the growth in [11] is 81.2%; in assay [12], 117%; in [13], 106%; in assay [14] it was 87.9%; in assay [15], 90.8%; in assay [16], 87.4%. Also, the results for the growth in [17] and in [19] were 122% and 95.8%, respectively.
Regarding `C=C=[CH][Sn]([c]1ccccc1)([c]1ccccc1)[c]1ccccc1`, the growth is -43.3% (active) in assay [1]; -63.6% (active) in assay [2]; -78.8% (active) in [3]; -58.7% (active) in assay [4]; -83.5% (active) in [6]; -42.7% (active) in assay [18]. The growth is -37.2% (active) in assay [7]; -75.6% (active) in assay [8]; -77.2% (active) in assay [9]; -30.6% (active) in assay [10]; -84.3% (active) in assay [11]; -74.7% (active) in [12]. The growth in [16] is -40.2% (active); in assay [17], -34.9% (active); in assay [19], -67.2% (active).
Take `CC(C)OC(=S)[S-].[Au+].c1ccc([PH+](c2ccccc2)c2ccccc2)cc1`: the growth in assay [1] was 42.4%; in assay [2], 76%; in assay [3], 79.5%; in assay [4], 84.5%; in assay [5] it was 8.05% (active); in assay [6], -77.1% (active). Further, the growth in assay [18] is 91.1%; in assay [7], 28.1%; in assay [8], 11.2%; in [9], -64.9% (active); in assay [20], 16.5%; in assay [10], 33%. Moreover, the growth in [11] was 21.9%; in [12], -3.22% (active); in assay [14] it was 1.15% (active); in [15], 3.82% (active); in assay [16] it was 38.9%; in assay [17], -3.75% (active). The growth in [19] is 50.8%.
On to `COc1c(O)c2c3c(c1OC)-c1ccccc1CC3N(C)CC2` (configuration not stated), for which the growth is 102% in [1]; 104% in [2]; 110% in assay [3]; 103% in [4]; 92.3% in [5]; 133% in [6]. Further, the growth in [18] is 99.9%; in assay [7], 103%; in assay [8], 99.1%; in assay [9], 99.3%; in assay [20], 117%; in assay [11], 89.9%. In addition, the growth in assay [12] is 102%; in [13] it was 116%; in assay [14], 112%; in assay [15], 75.1%; in assay [16], 120%; in assay [19], 111%.
Regarding `O=C(CCc1ccco1)NC1CCN(CC2(c3ccc(Cl)cc3)CCC2)CC1`, the growth in assay [1] was -22.6% (active); in assay [2], 39.3%; in [3] it was 3.79% (active); in assay [4] it was 8.74% (active); in assay [5], 3.19% (active); in assay [6], 28.4%. Also, the growth in assay [18] is -46.5% (active); in assay [7], -4.36% (active); in [8] it was 7.34% (active); in [20] it was 30.1%; in [10], -24.3% (active); in assay [11], 10.7%. In addition, the growth in assay [12] was -0.211% (active); in [13], -15% (active); in [14] it was -42.7% (active); in assay [15] it was -24.6% (active); in [17], 12.4%; in [19] it was 11.4%.
Turning to `COc1ccc(C2=NN(c3ccccc3)C(c3sc(N(CCCl)CCCl)nc3Cl)C2)cc1` (configuration not stated), the growth in assay [2] was 80.1%; in [3] it was 99%; in assay [4], 85.6%; in [5] it was 64.1%; in [6], 110%; in [18], 93.2%. Further, the growth is 89.7% in assay [7]; 94.4% in assay [8]; 89.8% in assay [9]; 97.9% in assay [20]; 91.3% in assay [10]; 78.6% in assay [11]. Besides, the growth in assay [12] is 117%; in [13] it was 122%; in [14], 99.8%; in [15], 86.1%; in [16], 91.9%; in assay [17], 108%. Moreover, the growth in [19] is 107%.
